Data: the supplement of paper PMC8975748
Counter-ions that a name gives are not always drawn. ± gives the standard deviation of the averaged measurements.

Experiments:
[1] = tested on: Saccharomyces cerevisiae BY4741 SeMeCo community; experiment: z-score of prototroph abundance vs DMSO median; higher = larger share of this subpopulation than in DMSO controls; conditions: 10 µM; 24 h; SM minimal medium; subpopulation (auxotrophy): Prototroph
In short: (§1)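 A community of Saccharomyces cerevisiae BY4741 was built from four plasmids that each restored one auxotrophy and encoded a distinct fluorescent protein. Pre-grown overnight to OD600 1.0 and diluted to 0.3, it was dispensed at 70 µl into 384-well plates acoustically predosed with library drugs for a final 10 µM, and grown 24 h in minimal SM medium. Cells were then paraformaldehyde-fixed and imaged by automated confocal microscopy. Thresholds and autofluorescence correction came from single-auxotroph fluorescent strains, and each subpopulation's abundance was scored as a z-score relative to the vehicle-well median.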

[2] = tested on: Saccharomyces cerevisiae BY4741 SeMeCo community; experiment: z-score of subpopulation abundance vs DMSO median, subpopulation auxotrophic for M; higher = larger share of this subpopulation than in DMSO controls; conditions: 10 µM; 24 h; SM minimal medium; subpopulation (auxotrophy): M
In short: as §1

[3] = tested on: Saccharomyces cerevisiae BY4741 SeMeCo community; experiment: z-score of subpopulation abundance vs DMSO median, subpopulation auxotrophic for L; higher = larger share of this subpopulation than in DMSO controls; conditions: 10 µM; 24 h; SM minimal medium; subpopulation (auxotrophy): L
In short: as §1

[4] = tested on: Saccharomyces cerevisiae BY4741 SeMeCo community; experiment: z-score of subpopulation abundance vs DMSO median, subpopulation auxotrophic for LM; higher = larger share of this subpopulation than in DMSO controls; conditions: 10 µM; 24 h; SM minimal medium; subpopulation (auxotrophy): LM
In short: as §1

[5] = tested on: Saccharomyces cerevisiae BY4741 SeMeCo community; experiment: z-score of subpopulation abundance vs DMSO median, subpopulation auxotrophic for HM; higher = larger share of this subpopulation than in DMSO controls; conditions: 10 µM; 24 h; SM minimal medium; subpopulation (auxotrophy): HM
In short: as §1

[6] = tested on: Saccharomyces cerevisiae BY4741 SeMeCo community; experiment: z-score of subpopulation abundance vs DMSO median, subpopulation auxotrophic for HU; higher = larger share of this subpopulation than in DMSO controls; conditions: 10 µM; 24 h; SM minimal medium; subpopulation (auxotrophy): HU
In short: as §1

[7] = tested on: Saccharomyces cerevisiae BY4741 SeMeCo community; experiment: z-score of subpopulation abundance vs DMSO median, subpopulation auxotrophic for UM; higher = larger share of this subpopulation than in DMSO controls; conditions: 10 µM; 24 h; SM minimal medium; subpopulation (auxotrophy): UM
In short: as §1

[8] = tested on: Saccharomyces cerevisiae BY4741 SeMeCo community; experiment: z-score of subpopulation abundance vs DMSO median, subpopulation auxotrophic for HL; higher = larger share of this subpopulation than in DMSO controls; conditions: 10 µM; 24 h; SM minimal medium; subpopulation (auxotrophy): HL
In short: as §1

[9] = tested on: Saccharomyces cerevisiae BY4741 SeMeCo community; experiment: z-score of subpopulation abundance vs DMSO median, subpopulation auxotrophic for HLU; higher = larger share of this subpopulation than in DMSO controls; conditions: 10 µM; 24 h; SM minimal medium; subpopulation (auxotrophy): HLU
In short: as §1

[10] = tested on: Saccharomyces cerevisiae BY4741 SeMeCo community; experiment: z-score of subpopulation abundance vs DMSO median, subpopulation auxotrophic for HLM; higher = larger share of this subpopulation than in DMSO controls; conditions: 10 µM; 24 h; SM minimal medium; subpopulation (auxotrophy): HLM
In short: as §1

[11] = tested on: Saccharomyces cerevisiae BY4741 SeMeCo community; experiment: z-score of subpopulation abundance vs DMSO median, subpopulation auxotrophic for HUM; higher = larger share of this subpopulation than in DMSO controls; conditions: 10 µM; 24 h; SM minimal medium; subpopulation (auxotrophy): HUM
In short: as §1

[12] = tested on: Saccharomyces cerevisiae BY4741 SeMeCo community; experiment: z-score of subpopulation abundance vs DMSO median, subpopulation auxotrophic for LUM; higher = larger share of this subpopulation than in DMSO controls; conditions: 10 µM; 24 h; SM minimal medium; subpopulation (auxotrophy): LUM
In short: as §1

[13] = tested on: Saccharomyces cerevisiae BY4741 SeMeCo community; experiment: z-score of subpopulation abundance vs DMSO median, subpopulation auxotrophic for HLUM; higher = larger share of this subpopulation than in DMSO controls; conditions: 10 µM; 24 h; SM minimal medium; subpopulation (auxotrophy): HLUM
In short: as §1

[14] = tested on: Saccharomyces cerevisiae BY4741 SeMeCo community; experiment: mean cell size (pixel area) (pixels); higher = larger cells; conditions: 10 µM; 24 h; SM minimal medium
In short: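 Mean cell pixel area per well was determined by automated confocal microscopy with Harmony analysis of paraformaldehyde-fixed cells. The cells, a Saccharomyces cerevisiae BY4741 community of four plasmids that each complement one auxotrophy and carry a fluorescent marker, were incubated for 24 h with drug at a final 10 µM in SM medium in 384-well plates. Numbers are averaged over 3 replicates. Same SeMeCo high-content imaging drug screen: Selleck FDA-approved drugs at 10 µM, 24 h in SM medium, 384-well plates, 3 replicates.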

[15] = tested on: Saccharomyces cerevisiae BY4741 SeMeCo community; experiment: z-score of subpopulation abundance vs DMSO median, subpopulation auxotrophic for H; higher = larger share of this subpopulation than in DMSO controls; conditions: 10 µM; 24 h; SM minimal medium; subpopulation (auxotrophy): H
In short: as §1

[16] = tested on: Saccharomyces cerevisiae BY4741 SeMeCo community; experiment: z-score of subpopulation abundance vs DMSO median, subpopulation auxotrophic for U; higher = larger share of this subpopulation than in DMSO controls; conditions: 10 µM; 24 h; SM minimal medium; subpopulation (auxotrophy): U
In short: as §1

| SMILES | z-score of prototroph abundance [1] | z-score of subpopulation abundance [2] | z-score of subpopulation abundance [3] | z-score of subpopulation abundance [4] | z-score of subpopulation abundance [5] | z-score of subpopulation abundance [6] | z-score of subpopulation abundance [7] | z-score of subpopulation abundance [8] | z-score of subpopulation abundance [9] | z-score of subpopulation abundance [10] | z-score of subpopulation abundance [11] | z-score of subpopulation abundance [12] | z-score of subpopulation abundance [13] | mean cell size [14] | z-score of subpopulation abundance [15] | z-score of subpopulation abundance [16] |
| --- | --- | --- | --- | --- | --- | --- | --- | --- | --- | --- | --- | --- | --- | --- | --- | --- |
| O=C1Cc2cc(CCN3CCN(c4nsc5ccccc45)CC3)c(Cl)cc2N1 [Ziprasidone HCl] | -0.07 | 0 | 1.56 | 1.54 | 0.58 | -0.4 | -0.51 | 1.22 | 0.15 | 1.1 | 0.81 | 0.56 | 0.44 | – | – | – |
| CCCc1nc(C)c2c(=O)nc(-c3cc(S(=O)(=O)N4CCN(CC)CC4)ccc3OCC)[nH]n12 [Vardenafil HCl Trihydrate] | -0.75 | 0.64 | 0.04 | -1.19 | 0.87 | 1.92 | 0.56 | -0.13 | 0.57 | -0.16 | 0.81 | -0.24 | 0.24 | 12.53 ± 0.092 | 0.41 | – |
| COc1ccc(Cc2cnc(N)nc2N)cc1OC [Diaveridine] | – | 0.6 | -0.53 | -0.01 | -0.29 | -0.25 | -0.39 | – | 0.14 | -0.26 | 0.18 | -0.41 | 0.06 | 12.35 ± 0.055 | -0.11 | -0.37 |
| C[C@]12CC[C@@H]3c4ccc(OC(=O)c5ccccc5)cc4CC[C@H]3[C@@H]1CC[C@@H]2O [Estradiol Benzoate] | -0.27 | 0.35 | 0.05 | – | 0.05 | -0.12 | 0.15 | – | -0.51 | -0.6 | 0.38 | 0.37 | – | 12.4 ± 0.25 | -0.36 | -0.43 |
| O=C1N=C(O)NC1(c1ccccc1)c1ccccc1 [Phenytoin Sodium] | -0.72 | -0.37 | 0.11 | -0.6 | -1.02 | -0.05 | 0.67 | -0.83 | 0.17 | 0.15 | 0.83 | – | 1.18 | – | -0.03 | 1.21 |
| O=C(O)Cc1ccccc1Nc1c(Cl)cccc1Cl [Diclofenac Sodium] | 1.13 | 0.68 | -0.21 | -0.23 | -0.3 | – | -1.45 | – | -1.75 | -0.07 | -1.27 | -0.98 | -0.38 | – | -0.51 | -0.91 |
| CN(C)C(=O)COC(=O)Cc1ccc(OC(=O)c2ccc(NC(=N)N)cc2)cc1 [Camostat Mesilate] | 0.66 | -0.25 | 0.34 | -0.5 | -0.32 | -0.36 | -0.43 | -0.35 | -0.87 | -0.36 | -0.25 | – | -0.69 | 12.5 ± 0.12 | 0.16 | -0.37 |
| CS(=O)(=O)c1ccc(C2=C(c3ccccc3)C(=O)OC2)cc1 [Rofecoxib] | -0.48 | 0.64 | 1.07 | – | 1.11 | 0.01 | – | 0.69 | 1.31 | 1.01 | 0.77 | 1.28 | – | 12.3 ± 0.16 | 0.29 | -0.52 |
| CN1CCCN=C1/C=C/c1cccs1 [Pyrantel Pamoate] | 0.2 | 1.45 | -0.64 | -0.65 | – | 0.04 | -1.25 | -0.22 | 0.47 | 0.61 | -0.34 | – | -0.17 | 12.8 ± 0.19 | 1.26 | 0.04 |
| C=C[C@H]1CN2CC[C@H]1C[C@H]2[C@H](O)c1ccnc2ccc(OC)cc12 [Quinine HCl Dihydrate] | -0.12 | 0.59 | -0.67 | -0.52 | -0.08 | 0.2 | 1.09 | -0.28 | -0.42 | 0.48 | 0.21 | 0.52 | 0.6 | – | 0.07 | – |
| c1ccc(-c2ccc(C(c3ccccc3)n3ccnc3)cc2)cc1 (centres undefined) [Bifonazole] | -0.9 | 3.3 | -1.29 | 0.64 | -0.61 | – | 0.46 | 1.27 | 0.9 | 2.32 | 0.21 | 0.94 | 2.46 | – | 1.08 | -0.36 |
| C[C@H](Nc1ncnc2nc[nH]c12)c1cc2cccc(Cl)c2c(=O)n1-c1ccccc1 [Duvelisib (IPI-145, INK1197)] | -0.55 | -0.39 | 1.3 | 0.42 | -0.47 | -0.03 | – | 0.33 | 0.95 | 0.18 | -0.67 | 0.56 | 0.98 | 12.37 ± 0.1 | 0.93 | – |
| Clc1ccc(COC(Cn2ccnc2)c2ccc(Cl)cc2Cl)cc1 (centres undefined) [Econazole] | -7.96 | -1.6 | -1.62 | – | 2.71 | 5.61 | 9.39 | 12.8 | 4.6 | 17.3 | 4.19 | 3.58 | 17.3 | 11.9 ± 0.17 | 20.3 | 0.12 |
| O=C(Cn1ccnc1[N+](=O)[O-])NCc1ccccc1 [Benznidazole] | 0.22 | -0.28 | 0.22 | 0.19 | -0.4 | – | 0.13 | 0.08 | -0.74 | -0.65 | -0.52 | 0.15 | -0.21 | 12.49 ± 0.12 | – | 0.63 |
| C=CCc1ccc(O)c(-c2ccc(O)c(CC=C)c2)c1 [Honokiol] | 1.92 | -0.54 | -0.29 | -0.63 | -0.9 | -1.64 | -1.43 | -0.44 | -1.04 | -0.37 | -1.19 | -1.08 | – | 12.6 ± 0.22 | -1.34 | – |
